# Assay outcomes deposited in PubChem BioAssay by The Scripps Research Institute Molecular Screening Center.
# Only some compounds are listed: those with a hit (about 1.2% of all), similar ones and a draw of the others.
# S1P2 agonist – S1P2 (human) receptor agonism; O95136; 97,000 compounds, 0.46% hits; activation, % at 4.5 µM; S1P2-expressing cell line, agonist reporter read-out; in the data active = activation above about 16%
# S1P2 blocker – blocks the human S1P2 receptor; 97,000 compounds, 0.21% hits; inhibition, % at 5 µM; O95136; cell-based S1P2 antagonist assay, inhibition at 5 uM; AID 736; in the data active = inhibition above about 45%;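 note: CRE beta-lactamase reporter cells expressing human S1P2 stimulated with S1P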
# GALR2 agonist – GALR2 (human) receptor agonism. O43603. GALR2-expressing cells, agonist activation read-out. activation, % (no concentration beside the values). 140,000 compounds, 0.48% hits; in the data active = activation above about 5%, passing the limit was not always enough
# Target sequence (O43603 whole entry, looked up): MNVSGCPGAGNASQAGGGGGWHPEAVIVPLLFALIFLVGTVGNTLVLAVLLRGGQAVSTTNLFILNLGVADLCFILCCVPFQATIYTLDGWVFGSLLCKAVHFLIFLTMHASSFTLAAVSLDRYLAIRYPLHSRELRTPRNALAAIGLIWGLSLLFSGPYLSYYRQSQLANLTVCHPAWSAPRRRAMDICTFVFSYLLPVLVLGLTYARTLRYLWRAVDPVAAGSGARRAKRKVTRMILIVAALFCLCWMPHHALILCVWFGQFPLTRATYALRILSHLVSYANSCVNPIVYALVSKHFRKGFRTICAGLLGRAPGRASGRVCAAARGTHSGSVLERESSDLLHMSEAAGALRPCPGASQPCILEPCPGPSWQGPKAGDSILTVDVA
# GALR2 blocker – antagonists of human galanin receptor 2 (GALR2); O43603; GALR2-expressing cells, antagonist mode; inhibition, % at 4 µM; 140,000 compounds, 0.39% hits; AID 828; in the data active = inhibition above about 27%;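 note: cells stimulated with galanin 1-16 at roughly its EC80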
# GALR2 ag confirm – confirmation of human galanin receptor 2 (GALR2) agonists; shares compounds with GALR2 agonist; GALR2-expressing cells, agonist activation; activation, % at 5.6 µM; 460 compounds, 10% hits; in the data active = activation above about 8.4%
# BLA activ ctr – beta-lactamase activation, GALR2 counterscreen | shares compounds with GALR2 agonist | CHO NFAT-bla reporter, beta-lactamase FRET activation | activation, % at 5.6 µM | 460 compounds, 10% hits;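 active = activation above the screen-wide mean activation plus 3 SD, cut at about 8% in these data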
# Numbers stand for hits; i = inactive; nt = no result given.
SMILES,S1P2 agonist,S1P2 blocker,GALR2 agonist,GALR2 blocker,GALR2 ag confirm,BLA activ ctr
CC1CN(CC(=O)c2c(N)n(Cc3ccccc3)c(=O)n(C)c2=O)CC(C)O1 (stereo not given),i,i,44,i,i,i
O=C(Nc1c(C(=O)Nc2cccc3ccccc23)cnn1-c1ccccc1)c1ccco1,i,i,i,i,nt,nt
Cc1ccc2nc3c(cc(C(=O)NCC4CCCO4)c(=N)n3CCCOC(C)C)c(=O)n2c1 (stereo not given),i,i,i,i,i,i
Cc1cc(C)nc(/N=C(\N)N2CCCCCC2)n1,nt,nt,17,i,i,i
Cc1ccc(NC(=O)CN2CCCN(S(=O)(=O)c3ccc(Br)s3)CC2)cc1,i,i,i,i,i,i
COCCNC(=O)CCc1c(C)nc2c(-c3ccc(F)cc3)c(C)nn2c1C,i,i,42,i,i,i
Cn1nnnc1SCC(=O)NCCCc1ccccc1,i,i,12,i,i,i
CC(=O)CCn1c(=O)n(CCC(C)=O)c(=O)n(CCC(C)=O)c1=O,i,i,36,i,i,i
Cc1cc(C)n(-c2cc(N3CCN(C(=O)c4ccccc4C)CC3)ccc2[N+](=O)[O-])n1,i,i,i,i,nt,nt
COc1ccc2nc(SCC(=O)Nc3ccccc3)[nH]c2c1,nt,nt,i,i,nt,nt
O=C1OCCN1C(=O)[C@H]1[C@H](c2ccc(Cl)cc2)C(c2cccc(Cl)c2)=NN1c1ccccc1,nt,nt,23,i,10,19
Cc1ccc(NC(=O)/C(=C/c2ccco2)c2ccccc2)c(C)c1,i,i,91,i,i,i
COc1ccccc1[C@@H]1C(c2cccc(Cl)c2)=NN(c2ccccc2)[C@H]1C(=O)N1CCOC1=O,nt,nt,30,i,13,22
Cc1cc(SCC(=O)c2cccs2)n2nc(C)c(-c3ccccc3)c2n1,nt,nt,i,i,nt,nt
CCCCN1C(=O)C(O)=C(C(C)=O)C1c1ccccc1 (stereo not given),i,i,172,i,i,i
COc1ccc(C(=O)NCc2nnc(SCC(=O)Nc3nc4ccc(C)cc4s3)o2)cc1OC,nt,nt,i,i,nt,nt
COC(=O)CN1CCN(C(c2ccccc2)c2ccccc2)CC1,i,i,i,i,nt,nt
COC(=O)CCC(=O)Nc1nnc(C(F)(F)F)s1,i,i,144,i,i,i
CN(C(=O)COc1ccccc1C(=O)NCCc1ccccc1)c1ccccc1,nt,nt,i,i,nt,nt
Cc1cc(C)c(NC(=O)CCCC(=O)O)c(Cl)c1,i,i,13,i,i,i
CN(NC(=O)C(C)(C)C)c1nc(-c2ccccc2)nnc1C(F)(F)F,i,i,i,i,i,i
O=C(c1ccco1)N1CCN(CCCCOc2ccc(F)cc2)CC1,nt,nt,i,i,nt,nt
CCOc1cccc(-c2nn(-c3ccccc3)cc2/C=C(/C#N)C(=O)NCCCn2ccnc2)c1,nt,nt,46,i,35,82
COc1cccc(NC(=S)N(CCCN2CCOCC2)Cc2cn(C)c3ccccc23)c1,nt,nt,i,i,nt,nt
S=C1NC(c2ccccc2)N2C(=S)NC(c3ccccc3)N12 (stereo not given),i,i,12,i,i,i
SMILES,S1P2 agonist,S1P2 blocker,GALR2 agonist,GALR2 blocker,GALR2 ag confirm,BLA activ ctr
C=CCn1c(O)c(N=NC(=O)c2ccc3c(c2)OCO3)c2ccccc21,i,i,i,i,nt,nt
CCC(=O)c1cc2c(C)cc(=O)oc2c(C)c1OC(C)=O,nt,nt,i,i,nt,nt
COc1cccc(-c2nnc(-c3ccc(C(F)(F)F)cc3)o2)c1OC,i,i,i,i,nt,nt
COCCCNC(=S)Nc1ccc2c(c1)OCCO2,nt,nt,i,i,nt,nt
CCOc1ncccc1C(=O)OCC(=O)Nc1ccc(-c2nc3ccc(C)cc3s2)cc1,nt,nt,11,i,i,i
Nc1c(C(=O)NCC2CCCO2)sc(=S)n1-c1ccccc1 (stereo not given),i,i,i,i,i,i
Brc1ccc(CSc2nnc(-c3ccccn3)n2Cc2ccco2)cc1,i,i,i,i,nt,nt
O=C(COC(=O)c1cccc(C(=O)OCC(=O)NCc2ccc(F)cc2)n1)NCc1ccc(F)cc1,nt,nt,i,i,nt,nt
CCOc1ccc(N=c2oc3cc(O)ccc3cc2C(=O)NCC2CCCO2)cc1 (stereo not given),i,i,i,i,nt,nt
Cc1cc2c(cc1C)C(c1ccccc1Br)CC(=O)N2 (stereo not given),nt,nt,21,i,i,i
COC(=O)c1ccc(-n2nnnc2SC)cc1,i,i,15,i,i,i
NS(=O)(=O)c1ccc(N2N=C(c3ccccc3)CC2c2ccc(F)cc2)cc1 (stereo not given),i,i,20,i,i,11
